# The whole screen tested about 5,500 compounds, of which about 2,000 (36%) were called active. About 18% were inconclusive and are not listed. Some of the results follow. Values without a mark were called inactive. Cut-off read from the data, not from the text of the source: active = normalized growth mostly below about 0.91 (no sharp cut-off); inconclusive = no clear call, values can overlap the other calls; inactive = mostly above about 0.92.
# Assay: chemical genetic growth profiling, strain panel (AID 1159580);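 note: tested at 20 µM; growth read once vehicle control cultures reached saturation at 30 °C; 1 = growth at the plate median or of vehicle wells; lower values mean less growth of the strain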
# Settings: growth OD
smiles,measurement,setting,value
CCCCCCCCCCCC1=C(O)C(=O)C=C(O)C1=O,normalized growth,"S. cerevisiae deletion strains, locus YJL168C, strain set2, active compounds read low",0.975
same,normalized growth,"S. cerevisiae deletion strains, locus YJL187C, strain SWE1 (second series), active compounds read low",0.981
same,normalized growth,"S. cerevisiae deletion strains, locus YJR043C, strain POL32, active compounds read low",0.584 (active)
same,normalized growth,"S. cerevisiae deletion strains, locus YKL068W, active compounds read low",0.936 (active)
same,normalized growth,"S. cerevisiae deletion strains, locus YKL085W, strain MDH1 (second series), active compounds read low",0.513 (active)
same,normalized growth,"S. cerevisiae deletion strains, locus YKL085W, strain MDH1, active compounds read low",0.513 (active)
same,normalized growth,"S. cerevisiae deletion strains, locus YKL160W, strain elf1, active compounds read low",0.805 (active)
same,normalized growth,"S. cerevisiae deletion strains, locus YKR001C, strain vps1, active compounds read low",0.776 (active)
same,normalized growth,"S. cerevisiae deletion strains, locus YKR026C, strain gcn3, active compounds read low",0.82 (active)
same,normalized growth,"S. cerevisiae deletion strains, locus YKR091W, strain srl3, active compounds read low",0.911 (active)
same,normalized growth,"S. cerevisiae deletion strains, locus YLL001W, strain dnm1, active compounds read low",0.502 (active)
same,normalized growth,"S. cerevisiae deletion strains, locus YLL026W, active compounds read low",0.972
same,normalized growth,"S. cerevisiae deletion strains, locus YLL041C, strain sdh2, active compounds read low",0.933
same,normalized growth,"S. cerevisiae deletion strains, locus YLR027C, strain aat2, active compounds read low",0.839 (active)
same,normalized growth,"S. cerevisiae deletion strains, locus YLR039C, strain RIC1, active compounds read low",0.296 (active)
same,normalized growth,"S. cerevisiae deletion strains, locus YLR058C, strain SHM2, active compounds read low",1
same,normalized growth,"S. cerevisiae deletion strains, locus YLR102C, strain apc9, active compounds read low",0.974
same,normalized growth,"S. cerevisiae deletion strains, locus YLR221C, strain rsa3, active compounds read low",0.801 (active)
same,normalized growth,"S. cerevisiae deletion strains, locus YLR258W, strain gsy2, active compounds read low",0.911 (active)
same,normalized growth,"S. cerevisiae deletion strains, locus YLR262C, strain YPT6 (second series), active compounds read low",0.477 (active)
same,normalized growth,"S. cerevisiae deletion strains, locus YLR262C, strain YPT6, active compounds read low",0.414 (active)
same,normalized growth,"S. cerevisiae deletion strains, locus YLR268W, strain sec22, active compounds read low",0.756 (active)
same,normalized growth,"S. cerevisiae deletion strains, locus YLR320W, strain mms22, active compounds read low",0.83 (active)
same,normalized growth,"S. cerevisiae deletion strains, locus YLR330W, strain CHS5, active compounds read low",0.842 (active)
same,normalized growth,"S. cerevisiae deletion strains, locus YLR342W, strain FKS1 (second series), active compounds read low",0.886
same,normalized growth,"S. cerevisiae deletion strains, locus YLR342W, strain FKS1, active compounds read low",0.72 (active)
same,normalized growth,"S. cerevisiae deletion strains, locus YLR357W, strain rsc2, active compounds read low",0.441 (active)
same,normalized growth,"S. cerevisiae deletion strains, locus YLR370C, strain arc18, active compounds read low",0.242 (active)
same,normalized growth,"S. cerevisiae deletion strains, locus YLR371W, strain rom2, active compounds read low",0.945
same,normalized growth,"S. cerevisiae deletion strains, locus YLR384C, strain iki3, active compounds read low",0.989
same,normalized growth,"S. cerevisiae deletion strains, locus YLR418C, strain cdc73, active compounds read low",0.819 (active)
same,normalized growth,"S. cerevisiae deletion strains, locus YML016C, strain PPZ1, active compounds read low",0.991
same,normalized growth,"S. cerevisiae deletion strains, locus YML032C, strain rad52, active compounds read low",0.882 (active)
same,normalized growth,"S. cerevisiae deletion strains, locus YML120C, strain ndi1, active compounds read low",0.952
same,normalized growth,"S. cerevisiae deletion strains, locus YML124C, strain tub3, active compounds read low",0.975
same,normalized growth,"S. cerevisiae deletion strains, locus YMR058W, strain fet3, active compounds read low",0.0857 (active)
same,normalized growth,"S. cerevisiae deletion strains, locus YMR078C, strain ctf18, active compounds read low",0.96
same,normalized growth,"S. cerevisiae deletion strains, locus YMR125W, strain sto1, active compounds read low",0.832 (active)
same,normalized growth,"S. cerevisiae deletion strains, locus YMR129W, active compounds read low",0.883 (active)
same,normalized growth,"S. cerevisiae deletion strains, locus YMR205C, strain PFK2, active compounds read low",0.901
same,normalized growth,"S. cerevisiae deletion strains, locus YMR223W, strain ubp8, active compounds read low",0.87 (active)
same,normalized growth,"S. cerevisiae deletion strains, locus YMR231W, strain pep5, active compounds read low",0.69 (active)
same,normalized growth,"S. cerevisiae deletion strains, locus YMR263W, strain SAP30, active compounds read low",0.766 (active)
same,normalized growth,"S. cerevisiae deletion strains, locus YMR307W, strain GAS1, active compounds read low",0.378 (active)
same,normalized growth,"S. cerevisiae deletion strains, locus YNL067W, strain RPL9B, active compounds read low",0.823 (active)
same,normalized growth,"S. cerevisiae deletion strains, locus YNL071W, strain lat1, active compounds read low",0.912 (active)
same,normalized growth,"S. cerevisiae deletion strains, locus YNL128W, strain TEP1, active compounds read low",0.683 (active)
same,normalized growth,"S. cerevisiae deletion strains, locus YNL209W, strain ssb2, active compounds read low",0.61 (active)
same,normalized growth,"S. cerevisiae deletion strains, locus YNL233W, strain BNI4, active compounds read low",0.857 (active)
same,normalized growth,"S. cerevisiae deletion strains, locus YNL248C, strain rpa49, active compounds read low",0.757 (active)
same,normalized growth,"S. cerevisiae deletion strains, locus YNL250W, strain rad50, active compounds read low",0.738 (active)
same,normalized growth,"S. cerevisiae deletion strains, locus YNL271C, strain bni1, active compounds read low",0.636 (active)
same,normalized growth,"S. cerevisiae deletion strains, locus YNL298W, strain CLA4, active compounds read low",0.66 (active)
same,normalized growth,"S. cerevisiae deletion strains, locus YNL307C, strain MCK1, active compounds read low",0.857 (active)
same,normalized growth,"S. cerevisiae deletion strains, locus YNL322C, strain KRE1 (second series), active compounds read low",0.922
same,normalized growth,"S. cerevisiae deletion strains, locus YNR049C, strain mso1, active compounds read low",0.638 (active)
same,normalized growth,"S. cerevisiae deletion strains, locus YNR052C, strain pop2, active compounds read low",0.866 (active)
same,normalized growth,"S. cerevisiae deletion strains, locus YOL012C, strain htz1",0.529
same,normalized growth,"S. cerevisiae deletion strains, locus YOL147C, strain pex11, active compounds read low",0.871 (active)
same,normalized growth,"S. cerevisiae deletion strains, locus YOR001W, strain rrp6, active compounds read low",0.86 (active)
same,normalized growth,"S. cerevisiae deletion strains, locus YOR061W, strain CKA2, active compounds read low",0.986
same,normalized growth,"S. cerevisiae deletion strains, locus YOR069W, strain VPS5, active compounds read low",0.983
same,normalized growth,"S. cerevisiae deletion strains, locus YOR070C, strain gyp1, active compounds read low",0.97
same,normalized growth,"S. cerevisiae deletion strains, locus YOR080W, strain dia2, active compounds read low",0.946
same,normalized growth,"S. cerevisiae deletion strains, locus YOR083W, strain WHI5, active compounds read low",0.807 (active)
same,normalized growth,"S. cerevisiae deletion strains, locus YOR106W, strain vam3, active compounds read low",0.637 (active)
same,normalized growth,"S. cerevisiae deletion strains, locus YOR136W, strain idh2, active compounds read low",0.919 (active)
same,normalized growth,"S. cerevisiae deletion strains, locus YOR144C, strain elg1, active compounds read low",0.877 (active)
same,normalized growth,"S. cerevisiae deletion strains, locus YOR184W, strain ser1, active compounds read low",0.875
same,normalized growth,"S. cerevisiae deletion strains, locus YOR265W, strain rbl2, active compounds read low",0.867 (active)
same,normalized growth,"S. cerevisiae deletion strains, locus YOR270C, strain vph1, active compounds read low",0.298 (active)
same,normalized growth,"S. cerevisiae deletion strains, locus YOR290C, strain snf2, active compounds read low",0.471 (active)
same,normalized growth,"S. cerevisiae deletion strains, locus YOR316C, strain cot1, active compounds read low",0.999
same,normalized growth,"S. cerevisiae deletion strains, locus YPL051W, strain arl3, active compounds read low",0.768 (active)
same,normalized growth,"S. cerevisiae deletion strains, locus YPL055C, strain LGE1, active compounds read low",0.483 (active)
same,normalized growth,"S. cerevisiae deletion strains, locus YPL078C, strain atp4, active compounds read low",0.647 (active)
same,normalized growth,"S. cerevisiae deletion strains, locus YPL106C, strain sse1, active compounds read low",0.794 (active)
same,normalized growth,"S. cerevisiae deletion strains, locus YPL240C, strain hsp82, active compounds read low",0.907 (active)
same,normalized growth,"S. cerevisiae deletion strains, locus YPL241C, strain CIN2, active compounds read low",0.851 (active)
same,normalized growth,"S. cerevisiae deletion strains, locus YPR119W, strain clb2, active compounds read low",0.986
same,normalized growth,"S. cerevisiae deletion strains, locus YPR141C, strain kar3, active compounds read low",0.735 (active)
same,normalized growth,"S. cerevisiae deletion strains, locus YPR163C, strain tif3, active compounds read low",0.977
same,normalized growth,"S. cerevisiae deletion strains, locus YPR167C, strain met16, active compounds read low",0.846 (active)
same,normalized growth,"S. cerevisiae deletion strains, strain wtn01, active compounds read low",0.871 (active)
same,normalized growth,"S. cerevisiae strains, strain wild type, active compounds read low",0.693 (active)

# — PubChem BioAssay AID1159580 (chemical genetic matrix, 2015)
